The results in this text go back to PubChem BioAssay.

The source made the active and inactive calls.

The subject of assay [1] is PRMT1 (protein arginine N-methyltransferase 1). The assay is described as follows: PRMT1 binders on small-molecule microarrays, primary screen, biochemical, small-molecule microarray, 635 nm fluorescence (AID 1088).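 Further: binding of Prmt1 protein to compounds spotted on small-molecule microarray slides.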 The conditions noted are these: small-molecule microarray binding, higher = more signal.
The nature of assay [2]: yeast growth modulation, basal conditions, primary screen, YJM789 clinical isolate, OD600, 24 h (AID 1089).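 Further: growth of clinical yeast isolate S. cerevisiae YJM 789 seeded 1000 cells per well; test concentration not given here.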 The following applies: S. cerevisiae YJM789 growth, higher = more signal, called active from +8 up or from −8 down.
A short description of assay [3]: fission yeast growth modulation, primary screen, strain 972, OD600, 24 h, no modulator (AID 1090).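 Further: basal condition with compound alone and no growth modifier present; test concentration not given here.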 The conditions noted are these: S. pombe 972 growth, higher = more signal, called active from +8 up or from −8 down.
The nature of assay [4]: S. cerevisiae growth modulation with rapamycin, primary screen, strain BY4716, OD600, 96 h (AID 1091). Further: test concentration not given here. The following applies: higher = more signal, called active from +8 up or from −8 down.
Assay [5] concerns the target Torsin-1A-interacting protein 2 (Homo sapiens) (UniProt Q8NFQ8). The assay is described as follows: LULL1 binders on small-molecule microarray, primary screen, cell lysate, human LULL1 lysate, 635/667 nm fluorescence (AID 1092).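 Further: probe is lysate of COS7 cells overexpressing human LULL1; score merges per-feature 667 nm fluorescence with signal-to-noise.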 The conditions noted are these: hLULL1 lysate binding, 635 nm fluorescence, higher = more signal.
Assay [6] in a line: E. coli growth modulation, two-sided OD650, primary screen, E. coli filamentation project, strain DRC41, 24 h (AID 1093).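 Further: MC1000 strain lacking acrAB efflux and sulA so SOS filamentation is blocked; test concentration not given here.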 The following applies: OD650, 24 h, higher = more signal, called active from +8 up or from −8 down.
The nature of assay [7]: small-molecule microarray binders of probe aLefty2, primary screen, biochemical, biotinylated probe, 635/667 nm fluorescence (AID 1094).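 Further: score merges spot fluorescence near 667 nm with spot signal-to-noise ratio.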 The conditions noted are these: higher = more signal.
The subject of assay [8] is Noggin (protein binding on small-molecule microarray). The assay is described as follows: Noggin binders on small-molecule microarray, primary screen, biochemical, 635/667 nm fluorescence (AID 1095).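 Further: score merges 667 nm feature fluorescence with signal to noise over triplicate slides.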 The conditions noted are these: 635 nm fluorescence, higher = more signal.
Assay [9] deals with Neurogenic locus notch homolog protein 3 (Homo sapiens) (UniProt Q9UM47). The assay is described as follows: NOTCH3 binders on small-molecule microarray, primary screen, biochemical, 635/667 nm fluorescence (AID 1096). The conditions noted are these: NOTCH3 binding, 635 nm fluorescence, higher = more signal.
A short description of assay [10]: small-molecule microarray binders of probe aEGFR, primary screen, biochemical, biotinylated probe, 635/667 nm fluorescence (AID 1097).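 Further: probe is a biotinylated anti-EGFR antibody binding compounds printed on slides; score combines fluorescence near 667 nm and signal to noise of each spot.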 The conditions noted are these: higher = more signal.

Sequence of Neurogenic locus notch homolog protein 3 (Homo sapiens) (Q9UM47 whole entry, looked up): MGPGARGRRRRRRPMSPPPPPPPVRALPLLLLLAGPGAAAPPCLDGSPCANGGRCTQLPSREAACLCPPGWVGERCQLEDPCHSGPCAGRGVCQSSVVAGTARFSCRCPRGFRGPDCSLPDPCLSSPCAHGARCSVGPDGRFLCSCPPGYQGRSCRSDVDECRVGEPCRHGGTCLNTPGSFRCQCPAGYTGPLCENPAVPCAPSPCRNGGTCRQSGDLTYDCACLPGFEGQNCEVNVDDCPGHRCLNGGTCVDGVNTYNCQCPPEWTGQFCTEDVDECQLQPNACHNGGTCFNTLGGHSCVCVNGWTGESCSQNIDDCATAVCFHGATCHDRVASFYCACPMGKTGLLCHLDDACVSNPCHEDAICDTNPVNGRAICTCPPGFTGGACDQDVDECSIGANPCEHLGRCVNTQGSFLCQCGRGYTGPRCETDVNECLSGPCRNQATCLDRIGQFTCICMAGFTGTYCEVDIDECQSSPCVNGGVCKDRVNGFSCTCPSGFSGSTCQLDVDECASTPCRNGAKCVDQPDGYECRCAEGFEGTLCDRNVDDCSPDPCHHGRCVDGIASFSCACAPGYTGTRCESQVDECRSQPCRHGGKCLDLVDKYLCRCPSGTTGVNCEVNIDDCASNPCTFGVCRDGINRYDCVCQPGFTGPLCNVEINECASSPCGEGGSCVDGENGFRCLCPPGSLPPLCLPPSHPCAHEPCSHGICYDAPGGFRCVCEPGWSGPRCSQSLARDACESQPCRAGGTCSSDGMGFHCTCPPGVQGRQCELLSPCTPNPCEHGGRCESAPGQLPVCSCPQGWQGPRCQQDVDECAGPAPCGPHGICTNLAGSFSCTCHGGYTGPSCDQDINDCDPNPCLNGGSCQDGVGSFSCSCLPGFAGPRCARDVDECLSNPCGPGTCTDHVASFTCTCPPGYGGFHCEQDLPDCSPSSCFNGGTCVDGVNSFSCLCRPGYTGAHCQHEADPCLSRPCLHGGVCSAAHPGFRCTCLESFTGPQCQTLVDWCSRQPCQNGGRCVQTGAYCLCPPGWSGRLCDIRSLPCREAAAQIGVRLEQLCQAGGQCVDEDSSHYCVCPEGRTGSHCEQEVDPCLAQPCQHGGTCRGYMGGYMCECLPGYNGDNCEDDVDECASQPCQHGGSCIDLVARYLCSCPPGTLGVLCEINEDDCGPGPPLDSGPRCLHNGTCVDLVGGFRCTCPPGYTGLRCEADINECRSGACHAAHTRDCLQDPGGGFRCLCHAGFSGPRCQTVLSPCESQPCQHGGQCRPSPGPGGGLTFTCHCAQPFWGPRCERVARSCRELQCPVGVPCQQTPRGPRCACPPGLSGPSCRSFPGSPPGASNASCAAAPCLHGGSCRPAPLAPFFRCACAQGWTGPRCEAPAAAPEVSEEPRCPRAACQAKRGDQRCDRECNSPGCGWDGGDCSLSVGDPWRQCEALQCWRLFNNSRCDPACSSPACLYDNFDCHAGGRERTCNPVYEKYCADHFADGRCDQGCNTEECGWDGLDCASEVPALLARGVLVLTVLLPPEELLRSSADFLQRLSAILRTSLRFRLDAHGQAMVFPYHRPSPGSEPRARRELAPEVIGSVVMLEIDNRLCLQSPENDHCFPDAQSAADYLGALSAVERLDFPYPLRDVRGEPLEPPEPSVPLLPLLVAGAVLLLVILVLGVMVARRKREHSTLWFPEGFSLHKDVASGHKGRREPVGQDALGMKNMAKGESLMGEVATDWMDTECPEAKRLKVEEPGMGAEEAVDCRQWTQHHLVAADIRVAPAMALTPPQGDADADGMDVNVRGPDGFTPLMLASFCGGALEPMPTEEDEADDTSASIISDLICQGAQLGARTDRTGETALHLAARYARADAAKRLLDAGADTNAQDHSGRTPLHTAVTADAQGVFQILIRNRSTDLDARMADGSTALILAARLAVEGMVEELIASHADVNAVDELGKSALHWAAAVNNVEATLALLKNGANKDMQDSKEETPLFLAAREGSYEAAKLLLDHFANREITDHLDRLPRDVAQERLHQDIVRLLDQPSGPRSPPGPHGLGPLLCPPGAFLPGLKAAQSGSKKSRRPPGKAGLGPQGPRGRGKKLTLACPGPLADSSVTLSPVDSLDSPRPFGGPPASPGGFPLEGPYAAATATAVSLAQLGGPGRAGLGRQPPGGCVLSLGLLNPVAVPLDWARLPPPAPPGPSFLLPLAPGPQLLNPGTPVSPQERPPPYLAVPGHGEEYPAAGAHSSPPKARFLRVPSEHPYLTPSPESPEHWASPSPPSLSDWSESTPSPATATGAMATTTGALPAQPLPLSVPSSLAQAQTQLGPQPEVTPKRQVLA
Sequence of Torsin-1A-interacting protein 2 (Homo sapiens) (Q8NFQ8 whole entry, looked up): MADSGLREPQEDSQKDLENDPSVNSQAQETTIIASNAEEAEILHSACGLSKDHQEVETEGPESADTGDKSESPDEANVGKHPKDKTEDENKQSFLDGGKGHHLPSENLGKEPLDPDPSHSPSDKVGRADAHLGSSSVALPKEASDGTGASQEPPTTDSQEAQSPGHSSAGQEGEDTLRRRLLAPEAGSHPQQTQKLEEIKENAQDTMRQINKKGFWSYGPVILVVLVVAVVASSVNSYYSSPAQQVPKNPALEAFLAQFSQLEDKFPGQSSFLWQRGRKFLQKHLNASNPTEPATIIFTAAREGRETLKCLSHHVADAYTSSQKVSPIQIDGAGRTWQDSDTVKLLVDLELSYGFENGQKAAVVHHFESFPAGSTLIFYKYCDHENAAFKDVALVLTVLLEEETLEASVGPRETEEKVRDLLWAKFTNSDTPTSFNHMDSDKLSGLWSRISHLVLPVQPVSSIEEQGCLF

Turning to `O=C1C[C@@](C(=O)NCc2ccccc2)(c2ccc([N+](=O)[O-])cc2)[C@@H](c2ccc(CO)cc2)N1CC12CC3CC(CC(C3)C1)C2`, the composite z-score in assay [1] was 1.54; in [5] it was 2.39; in assay [7], -0.0965; in assay [8], 1.52; in assay [9], 1.15; in assay [10], -0.166. The z-score in assay [2] is 0.893 (inactive); in assay [3], 0.639 (inactive); in assay [4], 8.2 (active); in assay [6], 0.657 (inactive).

Take `[N-]=[N+]=Nc1ccccc1C[C@]1(C(=O)NCc2ccccc2)N=C(c2ccc(OCCCO)cc2)O[C@H]1c1ccccc1N=[N+]=[N-]`: the composite z-score in assay [1] was 1.52; in assay [5] it was 2.53; in assay [7], 0.292; in assay [8] it was 0.358; in assay [9], 1.04; in assay [10] it was -0.067. Moreover, the z-score is 0.422 (inactive) in [2], 1.63 (inactive) in [3], 4.87 (inactive) in [4] and 0.362 (inactive) in assay [6].

As to `[N-]=[N+]=NCc1ccccc1[C@@H]1OC(c2ccc(OCCCO)cc2)=N[C@]1(CCS(=O)(=O)c1ccccc1)C(=O)N1CCOCC1`, the composite z-score in [1] turned out to be 1.54; in assay [5] it was 3.24; in assay [7], 0.456; in [8], 0.256; in [9], 1.07; in assay [10] it was 0.256. Moreover, the z-score is -0.401 (inactive) in assay [2], 0.144 (inactive) in [3], 0.971 (inactive) in assay [4] and 1.7 (inactive) in assay [6].

For `COc1ccc([Si](C)(C)[C@@H]2[C@@H](CCn3cc([C@H](O)c4ccccc4)nn3)O[C@]3(C(=O)N(Cc4cccc(N5CCC5=O)c4)c4ccccc43)[C@H]2C)cc1`, the composite z-score was -0.284 in [1]; 0.167 in [5]; -0.0956 in assay [7]; 0.459 in [8]; -0.468 in assay [9]; -0.0267 in assay [10]. The z-score in [2] was -0.442 (inactive); in assay [3], 1.23 (inactive); in assay [4] it was 2.14 (inactive); in [6], -0.546 (inactive).

Turning to `C=C(/C(=C/C[C@H](OC(C)=O)c1ccc(OCCO)cc1)c1cc(C(=O)OC)ccc1OC)C(C)C`, the composite z-score was 1.55 in [1]; 2.79 in [5]; -0.0616 in assay [7]; 1.39 in [8]; 0.51 in assay [9]; -0.0828 in [10]. The z-score in [2] is 0.71 (inactive); in assay [3], -0.299 (inactive); in assay [4], -0.874 (inactive); in assay [6], 0.806 (inactive).

Turning to `Cc1ccc(S[C@]2(C(=O)O)CC(=O)N(Cc3ccccc3C(F)(F)F)[C@@H]2c2ccc(CO)cc2I)cc1`, the composite z-score in assay [1] was 0.471; in assay [5], 1.65; in assay [7], -0.205; in [8], -0.571; in assay [9], -1.02; in assay [10], -0.213. For the same compound, the z-score is -1.73 (inactive) in assay [2], -2.36 (inactive) in [3], 0.695 (inactive) in assay [4] and -1.11 (inactive) in assay [6].

Turning to `C=CCNC(=O)[C@H]1[C@@H]2C(=O)O[C@@H](c3ccccc3)[C@@H](c3ccccc3)N2[C@@H](c2ccc(OCCO)cc2)[C@]12C(=O)Nc1ccc(C#CCC(C(=O)OC)C(=O)OC)cc12`, the composite z-score was 1.56 in [1]; 2.74 in assay [5]; 0.187 in [7]; 0.608 in assay [8]; 1.08 in assay [9]; -0.004 in assay [10]. The z-score in [2] was 1.63 (inactive); in assay [3], 1.79 (inactive); in [4], 5.79 (inactive); in assay [6] it was 0.0251 (inactive).

In the case of `CCOC(=O)C[C@H]1[C@H](OC(=O)c2ccc(C(=O)c3ccccc3)cc2)[C@@H](NC(=O)c2ccccc2)c2cc(OCCCO)ccc2N1C(=O)c1ccccc1`, the composite z-score was 0.844 in [1]; 1.72 in assay [5]; -0.0154 in assay [7]; 0.508 in assay [8]; 1.01 in [9]; 0.121 in [10]. The z-score is -0.178 (inactive) in assay [2], 0.801 (inactive) in assay [3], -0.536 (inactive) in assay [4] and -0.448 (inactive) in [6].

As for `CCCCC(=C=CC[C@H](O)c1cccc(OCCO)c1)C[C@H](O)c1ccccn1`, the composite z-score in assay [1] is 0.483; in [5], -0.639; in assay [7], -0.165; in [8] it was 0.395; in assay [9], -0.153; in assay [10], -0.13. Further, the z-score was -1.2 (inactive) in assay [2], -1.12 (inactive) in assay [3], -1.68 (inactive) in assay [4] and 1.34 (inactive) in assay [6].

As to `O=C1O[C@H](c2ccccc2)[C@H](c2ccccc2)N2[C@H]1[C@@H](C(=O)NC[C@H](O)c1ccccc1)[C@]1(C(=O)Nc3ccc(C#CC4=CCCCC4)cc31)[C@H]2c1ccccc1OCCO`, the composite z-score came to 1.43 in assay [1]; 1.64 in assay [5]; 0.107 in assay [7]; 0.545 in assay [8]; 0.786 in [9]; 0.032 in [10]. The z-score is 2.2 (inactive) in assay [2], -0.874 (inactive) in assay [3], 2.64 (inactive) in assay [4] and -0.0991 (inactive) in assay [6].

On to `CCCC[C@H]1C[C@@H]1[C@@H]1N(P(=O)(c2ccccc2)c2ccccc2)C[C@@](O)(c2ccccc2)CC12CC2`, for which the composite z-score in assay [1] was 0.761; in assay [5], 3.06; in assay [7] it was 0.356; in assay [8], -0.695; in [9], -0.317; in assay [10] it was 0.0144. For the same compound, the z-score in assay [2] is -0.841 (inactive); in [3] it was -7.02 (inactive); in assay [4], 32.9 (active); in assay [6], -0.931 (inactive).

On to `COc1ccc(NC(=O)O[C@H]2[C@H](OC(=O)c3cc4ccccc4[nH]3)[C@@H](OC(=O)c3cc4ccccc4[nH]3)[C@@H](OC)O[C@@H]2CO)cc1`, for which the composite z-score was 0.496 in assay [1]; 1.54 in [5]; -0.007 in assay [7]; 0.21 in assay [8]; 0.475 in [9]; -0.0409 in [10]. Also, the z-score in assay [2] was -1.68 (inactive); in assay [3], -0.519 (inactive); in [4], 0.611 (inactive); in assay [6], 0.593 (inactive).

For `COCCCNC(=O)[C@@]1(CCS(=O)(=O)c2ccccc2)N=C(c2ccc(OCCCO)cc2)O[C@H]1c1ccccc1N=[N+]=[N-]`, the composite z-score was determined as 1.53 in assay [1]; 3.47 in assay [5]; 0.155 in [7]; 0.908 in assay [8]; 1.07 in assay [9]; 0.0135 in [10]. For the same compound, the z-score in assay [2] is -1.2 (inactive); in [3], 0.431 (inactive); in assay [4] it was 1.36 (inactive); in assay [6], 0.299 (inactive).

Consider `C=CCN1C(=O)[C@]2(Cc3ccccc3)N=C(c3ccc(OCCCO)cc3)O[C@@H]2c2ccccc21`, for which the composite z-score in assay [1] was 1.53; in assay [5] it was 3.13; in assay [7], 0.295; in assay [8], 1.2; in assay [9], 1.15; in assay [10], 0.133. Besides, the z-score was 0.331 (inactive) in assay [2], -0.694 (inactive) in assay [3], 1.46 (inactive) in assay [4] and 0.482 (inactive) in assay [6].
